# Reference: the supplement of paper PMC10681739
# Legend:
# ETS1 [1] = target: T1, ETS1 (UniProt P14921); experiment: ETS1 binding intensity (PBM fluorescence), ETS1 alone (arbitrary fluorescence units); higher = stronger binding; conditions: ETS1 concentration 1 nM; RUNX1 concentration 0 nM
# T1 sequence: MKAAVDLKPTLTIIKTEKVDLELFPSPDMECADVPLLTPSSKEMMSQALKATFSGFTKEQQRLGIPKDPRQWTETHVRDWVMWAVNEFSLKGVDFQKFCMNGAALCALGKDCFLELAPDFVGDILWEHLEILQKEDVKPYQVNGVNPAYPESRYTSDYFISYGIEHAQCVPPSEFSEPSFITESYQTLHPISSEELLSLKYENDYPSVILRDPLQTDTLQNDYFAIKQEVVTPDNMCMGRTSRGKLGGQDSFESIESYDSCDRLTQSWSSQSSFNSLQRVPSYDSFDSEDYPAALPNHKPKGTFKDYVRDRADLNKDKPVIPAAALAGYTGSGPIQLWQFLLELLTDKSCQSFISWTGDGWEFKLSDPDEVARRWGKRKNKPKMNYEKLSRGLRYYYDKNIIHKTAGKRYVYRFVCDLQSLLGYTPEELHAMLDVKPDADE
# RUNX1 [2] = target: RUNX1 (UniProt Q01196); experiment: RUNX1 binding intensity (PBM fluorescence), RUNX1 alone (arbitrary fluorescence units); higher = stronger binding; conditions: RUNX1 concentration 2 nM; ETS1 concentration 0 nM
# Protocol: (§1)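 Cooperative gcPBM on 36-bp genomic probes with neighbouring ETS1 and RUNX1 sites. Recombinant human RUNX1 (2 nM) was incubated alone or with ETS1 (25 nM) and detected with anti-RUNX1 antibody plus Alexa488 secondary. Values are medians over 4 replicate spots; the RUNX1+ETS1 data were normalised to the RUNX1-only data. The probes sit in constant array flanks that are not printed.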
# ETS1 [3] = target: T1, ETS1; experiment: ETS1 binding intensity (PBM fluorescence) in presence of RUNX1, normalised to ETS1-only experiment (arbitrary fluorescence units); higher = stronger binding; conditions: ETS1 concentration 1 nM; RUNX1 concentration 25 nM
# RUNX1 [4] = target: RUNX1 (UniProt Q01196); experiment: RUNX1 binding intensity (PBM fluorescence) in presence of ETS1, normalised to RUNX1-only experiment (arbitrary fluorescence units); higher = stronger binding; conditions: RUNX1 concentration 2 nM; ETS1 concentration 25 nM
# Protocol: as §1
# 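For RUNX1 binding intensity (PBM fluorescence) in presence of ETS1, normalised to RUNX1-only experiment in this document: Full-length recombinant human ETS1 or RUNX1 bound to double-stranded 36-bp genomic probes on microarrays, detected by protein-specific primary antibody and Alexa488 secondary, spot fluorescence as median of four replicate spots.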
# 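For RUNX1 binding intensity (PBM fluorescence), RUNX1 alone in this document: Full-length recombinant human RUNX1 bound to double-stranded 36-bp genomic probes on a high-density microarray, scored as Alexa488 fluorescence per spot via anti-RUNX1 antibody, median of four replicate spots.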
# Chain of RUNX1 (Q01196 whole entry): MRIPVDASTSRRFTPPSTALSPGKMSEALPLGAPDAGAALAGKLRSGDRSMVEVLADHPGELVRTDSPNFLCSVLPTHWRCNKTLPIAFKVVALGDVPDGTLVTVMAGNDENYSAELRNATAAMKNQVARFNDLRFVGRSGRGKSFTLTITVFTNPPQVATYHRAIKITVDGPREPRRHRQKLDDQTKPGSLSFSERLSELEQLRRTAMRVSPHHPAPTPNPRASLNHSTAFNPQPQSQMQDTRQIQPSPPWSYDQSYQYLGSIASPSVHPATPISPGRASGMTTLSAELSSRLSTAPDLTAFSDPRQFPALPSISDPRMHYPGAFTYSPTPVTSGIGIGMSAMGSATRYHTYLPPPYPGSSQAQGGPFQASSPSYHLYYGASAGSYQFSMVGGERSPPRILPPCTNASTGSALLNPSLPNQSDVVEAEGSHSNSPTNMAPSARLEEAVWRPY
Sequence,ETS1 binding intensity (ETS1 [1]),RUNX1 binding intensity (RUNX1 [2]),ETS1 binding intensity (ETS1 [3]),RUNX1 binding intensity (RUNX1 [4])
GTTCTCAGCTTCCTGTTCACAGAGAAACCTCAGACA,1370,946,1560,1390
CAGCTCTCTCGCTTCCTGTGGTGTAAACATGAAGCA,1570,964,1400,1500
GTGCAGGGCCCGGAAGCTCAGTGTGGTTAAAGACAT,2010,805,5260,1540
CTACAGGAAGTTCGAACTGGGCGGAGCCCACCGCAG,1320,658,1950,1120
CCTTTCCGCGAGACCTTCCGCGGTTATCCAGCGAGT,372,1160,481,1510
TTTCGAGAAAACCGGAAGTGCGTGGTCACGCCCCGC,29400,733,38100,1670
ACACAGGAAGGACGCACGCTCCCGCCCCAACCACAT,690,901,563,1060
GGGCGGGTGAGACCAGGATGTGGGTTCCCCCACCTT,1880,775,3540,1120
CACTGATTAAGAGGAAGTGTGTGTGGTTATTACCGT,1980,804,8330,1170
AGCTAGACTACAGGAGGAAACCACAGCCTAAACCAG,541,1250,1030,1410
TCCAGCGGAAGGGGGCATCTTTGCGGCAGAGGCAGC,470,764,431,979
CTGCCTGGCACAGGATGTGGTCATTTGTGCTGAGGA,5880,730,17900,4420
AGGTTAATACCCGGAACTACCACAACCGTCTTCCCT,772,1020,862,985
TTTAGACACCGCTTCCTGCCACAAGCCCAAGACTTA,758,918,839,3470
GTATGGGAAGTGATCTGGCTGCAAACCGCAAGAGAG,549,4520,2730,7290
TTATTTCCTCTTTTTTTTTTTTTTTTTGGTTTTGCT,483,1960,440,4230
TTCTTCCGGCAACTGCTGCTGAGGCTGCGGTGGCGG,455,799,899,2050
CTCACAGAAGAGGCAGGAAGTGGTTTGAGTTATCAT,9460,820,13700,1590
ACTTGACTTCCTGTGGGGTGTGTGGTGTCTGCACTT,940,798,901,2010
CCCGCGACACAAGGCGGATGTGGTACCCTCACTTGT,3250,820,5070,1200

Sequence,ETS1 binding intensity (ETS1 [1]),RUNX1 binding intensity (RUNX1 [2]),ETS1 binding intensity (ETS1 [3]),RUNX1 binding intensity (RUNX1 [4])
CTTGGCGGAAGTGGTGTGGGGGAGGTAGCCCGCAGT,1840,753,5600,3460
GCGGGCAGGATCTTCCTGTGGTTTGCCTTGCCCACT,388,904,653,2190
TTACAGGGGCCGGAAGTGGCCTGCGGGCGGAGAAGT,21200,753,30900,2020
CCGGCAGGAAGTTAGCATGGGCGGACCACACGGGGG,1400,1470,1530,1590
CATGGTTGTTATTTCCTCACCACAATATGTGACATT,386,1200,463,1300
TGATTAAAAACAGGATGTGGGTGAATAGTCATGCAT,4810,759,7580,2490
CCGCTTCCGGCCTTCGCCCGGCTTACCCGCGTCGCA,1490,1070,1740,2920
AGCGCCCCATCCCGCGGATGTGGTAAAGCTTCGCGC,658,788,4400,1570
GCCCGCCCCGGAAGTGCAAACTGTGTGGTCTGGCAG,3980,867,7090,1330
CGCCTCATTTCCTGTGCAACTGCGGTAAAAATAGGA,1860,1630,5000,4630
AAAGAACTTCCTGAGGTGCTTGAGGTTAGGCTATGG,487,727,498,1660
GGAATTTCTTTTTCCGGTCCCGCAGGGTCAGCTGAG,1240,735,1520,1750
CTCTTTCACAAAGGAAATGGAAACCACAAAGAGGAC,2140,1820,14700,3930
CTCACTTCCCCGGCAGCTCCCTCGCCCCGACCGCAG,406,1910,479,2740
CCAAAAACCCCAGGAGGATGTGGTGAGGAGGGAAGG,1110,831,2590,1040
GCAGAAGGATTTCCTGTTTCAGGCAACCACAGCGAC,1630,773,2450,1510
CTGTCATCTTCCTGACAGCACGCCCACAAAGGACCA,482,843,377,916
GAGGGTTGCTGGGGGGAAGTGTGGTAAATCTTTTCC,458,938,475,930
TCAGCTGACACAGGAAGTGGTAAAGCTATTATCTGT,9480,735,16400,2730
TACCAACAGGAATCTTTGGGGTCTAAACCGCAAACA,481,3800,2160,5090
